In PubChem BioAssay (NCATS):
Inconclusive results are not listed. Values without a mark were called inactive. The source made the active and inactive calls. Calls come from the whole dose curve; as a rule, active = well fitted inhibition curve with a large enough effect in the repeat runs; inconclusive = weak or mixed curves; inactive = flat fitted curve, though single readings scatter.

target: Cytochrome P450 2D6 (Homo sapiens) (UniProt P10635); experiment: Cytochrome P450 family 2 subfamily D member 6 (CYP2D6) small molecule antagonists: luciferase biochemical (cell-free) qHTS assay (AID 1645840); settings: P450-Glo CYP2D6 enzyme, luciferin luminescence, 1 h; series mostly up to 57.4 µM; activity change, negative = inhibition: at the top concentration; note: nearly all actives have a fitted effect of over 55% in size
Sequence (P10635 whole entry, looked up): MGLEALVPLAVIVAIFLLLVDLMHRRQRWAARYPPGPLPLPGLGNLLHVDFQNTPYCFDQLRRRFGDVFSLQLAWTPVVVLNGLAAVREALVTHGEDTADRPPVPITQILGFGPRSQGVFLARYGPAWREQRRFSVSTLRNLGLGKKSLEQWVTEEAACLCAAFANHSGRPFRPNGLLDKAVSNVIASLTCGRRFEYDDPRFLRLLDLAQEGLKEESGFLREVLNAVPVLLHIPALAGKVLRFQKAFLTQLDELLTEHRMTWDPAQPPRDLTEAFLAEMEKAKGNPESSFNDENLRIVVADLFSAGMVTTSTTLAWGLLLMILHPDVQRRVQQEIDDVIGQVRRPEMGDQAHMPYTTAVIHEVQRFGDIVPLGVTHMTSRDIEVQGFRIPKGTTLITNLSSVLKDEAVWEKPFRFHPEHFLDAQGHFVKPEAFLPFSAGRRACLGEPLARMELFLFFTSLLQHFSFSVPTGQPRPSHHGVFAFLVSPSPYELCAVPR
Protocol: National Center for Advancing Translational Sciences [NCATS] Assay Overview: Cytochrome P450 (CYP) enzymes are membrane-bound hemeproteins that play a key role in metabolism of drugs and xenobiotics. Assaying the effect of chemicals on CYP isozymes is useful to minimize the adverse drug reactions and toxicities in drug development process. Chemical compounds were tested for their effect on CYP enzyme activities by using P450-Glo (TM) screening systems (Promega Corporation, Madison, WI). These systems provide a luminescent method containing proluciferin substrates and are converted to luciferin products by CYP isozymes. The luciferin products formed are detected with a luciferin detection reagent, and the amount of light produced is proportional to CYP activity. P450-Glo (TM) CYP2D6 screening system (Catalog. No. V9890) was used to detect the compounds that interfere in CYP2D6 activity.
Assay Protocol Summary: Two ul of enzyme-substrate mix was dispensed into medium binding white/solid 1536-well plates (Greiner Bio-One North America Inc., Monroe, NC) using a Flying Reagent Dispenser (FRD, Aurora Discovery, San Diego, CA). […] The assay plates were incubated at room temperature for 10 min. Then 2 ul of NADPH regeneration solution was added to each well of the assay plates using an FRD and incubated at room temperature for 1 h. The reaction was stopped by adding 4 ul of detection reagent using an FRD and after 20 min incubation at room temperature, the luminescence signal was measured using a ViewLux plate reader (Perkin Elmer, Shelton, CT). Data were expressed as relative luminescence units.
% is set by controls: 0 for no effect and ±100 for the full control effect; potency is the fitted concentration of half-maximal effect.

Row | Compound | Potency | activity change, negative = inhibition
1 | Nc1ccc(Cl)cc1N | 25.9 µM (active) | 
2 | C=CC(=O)NCNC(=O)C=C |  | -1.42% [at 115 µM]
3 | O=S(=O)(O)C(F)(F)C(F)(F)C(F)(F)C(F)(F)C(F)(F)C(F)(F)C(F)(F)C(F)(F)F |  | -1.86% [at 115 µM]
4 | COc1ccc(C(c2ccc(OC)cc2)C(Cl)(Cl)Cl)cc1 |  | -14.4% [at 115 µM]
5 | CO/C=C(/C(=O)OC)c1ccccc1Oc1cc(Oc2ccccc2C#N)ncn1 | 39.9 µM (active) | 
6 | COC(=O)c1cncn1C(C)c1ccccc1 (stereo not given) | 7.76 µM (active) | 
7 | Fc1cc(Br)ccc1CBr |  | -4.93%
8 | O=C1C(I)=CC(=C(c2cc(I)c(O)c(I)c2)c2ccccc2C(=O)O)C=C1I | 9.77 µM (active) | 
9 | CCN1CCN(C(=O)Cc2ccc(Nc3ncc(F)c(Nc4ccc(C(=O)Nc5ccccc5Cl)cc4)n3)cc2)CC1 |  | -23.2%
10 | CC1(C)CC/C(=C/c2ccc(Cl)cc2)C1(O)Cn1cncn1 (stereo not given) | 9.41 µM (active) | 
11 | OCCCBr |  | 10.9% [at 115 µM]
12 | COc1ccc(N(C(=O)Oc2c(C)cccc2C)c2ccnc(Nc3ccc(N4CCN(C)CC4)cc3)n2)c(OC)c1 | 1.9 µM (active) | 
13 | O=C(Nc1ccncc1)C(=O)c1cn(Cc2ccc(Cl)cc2)c2ccccc12 |  | -27.8%
14 | CC1=C(C(=O)O)N2C(=O)[C@@H](N)[C@H]2SC1 |  | 0.268% [at 23.9 µM]
15 | Cc1ccc(Cl)c(O)c1 |  | 2.62%
16 | O=C(O)COc1nc(Cl)c(Cl)cc1Cl |  | -6.72% [at 115 µM]
17 | CCc1c(C(=O)C(N)=O)c2c(OCC(=O)O)cccc2n1Cc1ccccc1 |  | -12.7%
18 | O=C(O)CNC(=O)c1c(O)c2ccccc2n(Cc2ccccc2)c1=O |  | 11.8%
19 | O=C(O)CCCOc1ccc(Cl)cc1Cl |  | 7.48% [at 115 µM]
20 | O=C(O)c1ccccc1O |  | 17.6%

Row | Compound | Potency | activity change, negative = inhibition
21 | Cc1ccccc1-n1c(Cn2ncc3c(N)ncnc32)nc2cccc(C)c2c1=O |  | 7.84%
22 | CC1=NN=C(c2ccc(N)cc2)c2cc3c(cc2C1)OCO3 | 19 µM (active) | 
23 | O=C(NCC1CCOCC1)c1cnc(Nc2ccc(Cl)cc2Cl)nc1C(F)(F)F |  | -5.14%
24 | CC(=O)N(C)c1cccc(-c2ccnc3c(C(=O)c4cccs4)cnn23)c1 |  | 8.27%
25 | CCCCC(CC)COC(=O)c1ccccc1C(=O)OCC(CC)CCCC (stereo not given) |  | 6.05% [at 115 µM]
26 | CCOCCOC(C)=O | inactive | 
27 | CC(O)CN1CCN(CC(=O)[O-])CCN(CC(=O)[O-])CCN(CC(=O)[O-])CC1.[Gd+3] (stereo not given) |  | 13.4%
28 | COCCOCCO |  | -3.21% [at 115 µM]
29 | O=[N+]([O-])/N=C1\NCCN1Cc1ccc(Cl)nc1 |  | 0.386%
30 | CCCCCCCCc1ccc(O)cc1 | 31 µM (active) | 
31 | CC(Cc1ccc(O)cc1)NCC(O)c1cc(O)cc(O)c1 (stereo not given) | 11 µM (active) | 
32 | O=C(O)c1ccccn1 |  | 10.1%
33 | COC(C)(C)CCCC(C)C/C=C/C(C)=C/C(=O)OC(C)C (stereo not given) |  | -22.1%
34 | CS(=O)(=O)c1ccc(C(=O)C2C(=O)CCCC2=O)c([N+](=O)[O-])c1 |  | 11.5% [at 115 µM]
35 | COCC1(CO)C(=O)C2CCN1CC2 (stereo not given) |  | 2.02%
36 | Nc1c(Cl)c(Cl)c(Cl)c(Cl)c1Cl |  | 9.39% [at 115 µM]
37 | CCCCCCCCCC(CC)c1ccc(S(=O)(=O)O)cc1 (stereo not given) | 26.7 µM (active) | 
38 | Cc1[nH]nc2ccc(-c3cncc(OC[C@@H](N)Cc4c[nH]c5ccccc45)c3)cc12 | 3.79 µM (active) | 
39 | CN[C@@H](C)[C@H](O)c1ccccc1 |  | -11.6%
40 | CSCC[C@@H](NC(=O)[C@@H](Cc1ccccc1)NC(=O)CNC(=O)CNC(=O)[C@@H](N)Cc1ccc(O)cc1)C(=O)O |  | 3.7%
